Data published in PubChem BioAssay AID1159580 (chemical genetic matrix, 2015).
Where “and” joins values, the source holds several entries; their conditions need not be identical. Identical values can stand only once. The whole screen tested about 5,500 compounds, of which about 2,000 (36%) were called active. Inconclusive results (about 18%) are left out. No stated cut-off is given here; in the data, active means normalized growth mostly below about 0.91 (no sharp cut-off); inconclusive means no clear call, values can overlap the other calls; inactive means mostly above about 0.92. The list shows a part of the results.

Experiment: chemical genetic growth profiling, strain panel (AID 1159580);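 further: tested at 20 µM; growth read once vehicle control cultures reached saturation at 30 °C; 1 = growth at the plate median or of vehicle wells; lower values mean less growth of the strain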
Details: S. cerevisiae deletion strains, growth OD

Measured: normalized growth

O=C(CCc1ccc(O)cc1)c1c(O)cc(O)cc1O
inactive: locus YAL013W, strain DEP1, hits give low values 1.01 | locus YAL021C, strain ccr4, hits give low values 0.998 | locus YAL026C, strain drs2, hits give low values 1 | locus YAL030W, strain snc1, hits give low values 1.01 | locus YAL040C, strain CLN3, hits give low values 1.05 | locus YBL061C, strain skt5, hits give low values 1.02 | locus YBR009C, strain hhf1, hits give low values 0.992 | locus YBR021W, strain FUR4, hits give low values 1.03 | locus YBR023C, strain chs3, hits give low values 0.999 | locus YBR171W, strain sec66, hits give low values 1.02 | locus YBR229C, strain ROT2, hits give low values 0.991 | locus YBR231C, strain swc5, hits give low values 1.01 | locus YBR279W, strain paf1, hits give low values 1.01 | locus YCL011C, strain gbp2, hits give low values 1.02 | locus YCL016C, strain dcc1, hits give low values 1.01 | locus YCL029C, strain bik1, hits give low values 1 | locus YCL061C, strain MRC1 (second series), hits give low values 1.01 | locus YCL061C, strain MRC1, hits give low values 0.99 | locus YCL069W, strain vba3, hits give low values 1.02 | locus YCR088W, strain abp1, hits give low values 1.02 | locus YDL005C, strain med2, hits give low values 1.02 | locus YDL035C, strain GPR1, hits give low values 1.01 | locus YDL040C, strain nat1, hits give low values 0.997 | locus YDL074C, strain BRE1, hits give low values 0.987 | locus YDL101C, strain DUN1, hits give low values 1.01 | locus YDL134C, strain PPH21, hits give low values 1.01 | locus YDL185W, strain tfp1, hits give low values 1.01 | locus YDL192W, strain arf1, hits give low values 1.01 | locus YDR001C, strain nth1, hits give low values 1.02 | locus YDR069C, strain doa4, hits give low values 0.978 | locus YDR101C, strain arx1, hits give low values 1.02 | locus YDR137W, strain rgp1, hits give low values 1.11 | locus YDR150W, strain NUM1, hits give low values 1 and 0.988 | locus YDR159W, strain sac3, hits give low values 1.04 | locus YDR162C, strain NBP2, hits give low values 0.989 | locus YDR195W, strain ref2 1 | locus YDR297W, strain sur2, hits give low values 1 | locus YDR318W, strain mcm21, hits give low values 1.04 | locus YDR334W, strain swr1, hits give low values 1 | locus YDR335W, strain msn5, hits give low values 1.01 | locus YDR363W, strain ESC2, hits give low values 0.977 | locus YDR388W, hits give low values 1.01 | locus YDR392W, strain spt3, hits give low values 1 | locus YDR502C, strain sam2, hits give low values 0.994 | locus YEL003W, strain gim4, hits give low values 1.01 | locus YEL037C, strain rad23, hits give low values 1 | locus YEL061C, strain CIN8 (second series), hits give low values 1.02 | locus YEL061C, strain CIN8, hits give low values 0.997 | locus YER002W, strain NOP16, hits give low values 1.02 | locus YER015W, strain faa2, hits give low values 1 | locus YER016W, strain bim1, hits give low values 1.01 | locus YER110C, hits give low values 1.01 | locus YER111C, strain swi4, hits give low values 1.01 | locus YER155C, strain BEM2 (second series), hits give low values 1 | locus YER155C, strain BEM2, hits give low values 1.01 | locus YER167W, strain BCK2, hits give low values 1.02 | locus YFR010W, strain ubp6, hits give low values 0.992 | locus YGL078C, strain dbp3, hits give low values 1.01 | locus YGL086W, strain mad1, hits give low values 1.01 | locus YGL167C, strain pmr1, hits give low values 1.01 | locus YGL173C, strain kem1, hits give low values 1.02 | locus YGL227W, strain vid30, hits give low values 1.02 | locus YGL240W, strain doc1, hits give low values 1.01 | locus YGL248W, strain PDE1, hits give low values 1 | locus YGL253W, strain hxk2, hits give low values 1.02 | locus YGR078C, strain PAC10, hits give low values 0.987 and 1.01 | locus YGR135W, strain pre9, hits give low values 0.998 | locus YGR229C, strain SMI1, hits give low values 0.979 | locus YHR013C, strain ard1, hits give low values 0.99 | locus YHR027C, strain rpn1, hits give low values 1.01 | locus YHR030C, strain SLT2, hits give low values 1 and 0.997 | locus YHR079C, strain IRE1 (second series), hits give low values 1 | locus YHR079C, strain IRE1, hits give low values 0.983 | locus YHR094C, strain hxt1, hits give low values 0.999 | locus YHR129C, strain ARP1, hits give low values 0.998 | locus YHR142W, strain chs7, hits give low values 1.01 | locus YHR200W, strain rpn10, hits give low values 1.02 | locus YIL066C, strain RNR3, hits give low values 1.01 | locus YIL073C, strain SPO22, hits give low values 1.1 | locus YIL125W, strain kgd1, hits give low values 1.03 | locus YIR030C, strain dcg1, hits give low values 1.01 | locus YJL092W, strain hpr5, hits give low values 1.01 | locus YJL095W, strain BCK1 (second series), hits give low values 1.01 | locus YJL095W, strain BCK1, hits give low values 0.994 and 0.99 | locus YJL115W, strain asf1, hits give low values 1.02 | locus YJL129C, strain trk1, hits give low values 1.05 | locus YJL134W, strain LCB3, hits give low values 1.01 | locus YJL154C, strain vps35, hits give low values 1.02 | locus YJL164C, strain tpk1, hits give low values 0.984 | locus YJL166W, strain qcr8, hits give low values 1.01 | locus YJL168C, strain set2, hits give low values 0.995 | locus YJL187C, strain SWE1 (second series), hits give low values 0.995 | locus YJL187C, strain SWE1, hits give low values 1.02 | locus YJR043C, strain POL32, hits give low values 0.997 | locus YJR066W, strain TOR1, hits give low values 0.948
